Source: the supplement of paper PMC6089552
Several values for one entry are separate records, joined by “and”; a condition that tells them apart may be missing. Equal entries are not always repeated. Out of some 3,200 compounds screened, about 300 (9.4%) showed activity. Shown is part of a subset that was picked to be rich in actives.

Tested on: A673/TR/shEF
Assay: cell viability (LOESS-normalised, relative to median of negative controls) (log2 ratio); higher = more viable cells (less compound effect), active = hit call of the paper (over 3 MAD below the median)
Conditions: treatment time: 72 h
In short: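 For three days, A673/TR/shEF Ewing sarcoma cells in 384-well plates (1,500 per well) were treated with library compounds at two or more concentrations or with DMSO controls, after doxycycline had been added or withheld 24 h beforehand to induce EWS-FLI1 shRNA knockdown. Viability was read by CellTiter-Glo luminescence on an Envision reader. The data were LOESS-corrected per plate, divided by the median of negative controls and log2-transformed.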

[1] = 0.25 µM, library screen: screen1, EWS-FLI1 expression: high (no doxycycline)
[2] = 0.25 µM, library screen: screen1, EWS-FLI1 expression: low (doxycycline-induced shRNA knockdown)
[3] = 2.5 µM, library screen: screen1, EWS-FLI1 expression: high (no doxycycline)
[4] = 2.5 µM, library screen: screen1, EWS-FLI1 expression: low (doxycycline-induced shRNA knockdown)
[5] = 0.25 µM, library screen: screen2, EWS-FLI1 expression: high (no doxycycline)
[6] = 0.25 µM, library screen: screen2, EWS-FLI1 expression: low (doxycycline-induced shRNA knockdown)
[7] = 2.5 µM, library screen: screen2, EWS-FLI1 expression: high (no doxycycline)
[8] = 2.5 µM, library screen: screen2, EWS-FLI1 expression: low (doxycycline-induced shRNA knockdown)

Measured: cell viability (log2)

CC[C@@]1(O)C[C@H](O[C@H]2C[C@H](N(C)C)[C@H](O)[C@H](C)O2)c2c(cc3c(c2O)C(=O)c2c(O)cccc2C3=O)[C@H]1C(=O)OC
inactive: [1] 0.0584 and -0.0862 | [2] -0.00295 and 0.0558
active: [3] -1.99 and -0.594 | [4] -0.405 and -0.193

CCC1(O)CC(OC2CC(N(C)C)C(O)C(C)O2)c2c(cc3c(c2O)C(=O)c2c(O)cccc2C3=O)C1C(=O)OC (centres undefined)
active: [7] -0.409 | [8] -0.0756 | 25 µM, library screen: screen2, EWS-FLI1 expression: high (no doxycycline) -4.23 | 25 µM, library screen: screen2, EWS-FLI1 expression: low (doxycycline-induced shRNA knockdown) -3.71
inactive: 0.025 µM, library screen: screen2, EWS-FLI1 expression: high (no doxycycline) -0.0129 | 0.025 µM, library screen: screen2, EWS-FLI1 expression: low (doxycycline-induced shRNA knockdown) 0.0193 | [5] 0.135 | [6] -0.0369

Cc1o[nH]c(=O)c1CC(N)C(=O)O (centres undefined)
inactive: [5] 0.115 | [6] 0.0119 | [7] 0.0854 | [8] 0.0272

COc1ccc2c3c1O[C@H]1C(=O)CC[C@@]4(O)C(C2)N(CC2CC2)CCC314 (some centres undefined)
inactive: [5] 0.143 | [6] 0.0949 | [7] -0.028 | [8] 0.00345

C[C@]12CCC3C(CC[C@H]4C[C@@H](Cl)CC[C@]34C)C1CCC2=O (some centres undefined)
inactive: [1] 0.0861 | [2] 0.0822 | [3] 0.109 | [4] 0.0908

CC1CC(Cl)CCC1C(=O)OC(C)(C)C (centres undefined)
inactive: [1] -0.0203 | [2] 0.0889 | [3] 0.151 | [4] 0.103

Cn1c(=O)c2c(ncn2CCCl)n(C)c1=O
inactive: [1] 0.086 | [2] -0.0151 | [3] -0.000593 | [4] 0.00538

CC(=O)O[C@H]1C[C@@H](OC(C)=O)C(C)(C)C2C[C@@H](OC(C)=O)[C@]3(C)C(CC[C@@]4(C)[C@H](c5ccoc5)C[C@H]5O[C@]543)[C@]21C (some centres undefined)
inactive: [1] 0.134 | [2] 0.0408 | [3] 0.129 | [4] 0.147

C[C@@H]1O[C@H](C[N+](C)(C)C)C[C@H]1O
inactive: [5] 0.143 | [6] 0.0741 | [7] 0.116 | [8] -0.0161

CCCN(CCC)C1CCc2cccc(O)c2C1 (centres undefined)
inactive: [5] 0.114 | [6] 0.0781 | [7] 0.143 | [8] 0.0595

CC(C)[C@]12O[C@H]1[C@@H]1O[C@@]13[C@@]1(C)CCC4=C(COC4=O)[C@@H]1C[C@@H]1O[C@@]13C2=O
active: [1] -2.66 | [2] -3.01 | [3] -3.24 | [4] -2.91

CC(C)c1ccc2c(c1O)CCC1C3=C(CCC21C)C(=O)OC3 (centres undefined)
inactive: [1] 0.0257 | [2] 0.104 | [3] 0.151 | [4] 0.343

O=C1C(Cl)=C(Cl)C(=O)C(Cl)=C1Cl
inactive: [1] 0.0885 | [2] 0.0373 | [3] 0.114 | [4] 0.156

ClC1C(Cl)C(Cl)C(Cl)C(Cl)C1Cl (centres undefined)
inactive: [1] 0.118 | [2] 0.0584 | [3] 0.159 | [4] -0.0362

C[N+]1(C)C2CC(OC(=O)[C@H](CO)c3ccccc3)CC1C1OC12 (some centres undefined)
inactive: [5] 0.208 | [6] 0.126 | [7] 0.131 | [8] 0.157

CCNC(=O)[C@H]1O[C@@H](n2cnc3c(N)ncnc32)[C@H](O)[C@@H]1O
inactive: [5] 0.186 | [6] 0.0998 | [7] 0.0806 | [8] 0.122

COc1c2c(cc3c1OCO3)CCN(C)C2
inactive: [1] 0.00337 | [2] -0.0221 | [3] 0.133 | [4] 0.0446

COc1cccc2c1cc([N+](=O)[O-])c1c(C(=O)O)cc3c(c12)OCO3
active: [3] -0.209
inactive: [1] 0.0105 | [2] 0.00257 | [4] -0.0027

CC(N)Cc1c[nH]c2ccccc12 (centres undefined)
inactive: [5] 0.229 | [6] 0.175 | [7] 0.0609 | [8] 0.105

CCn1cnc2c(Nc3cccc(Cl)c3)nc(N[C@@H]3CCCC[C@@H]3N)nc21
inactive: [5] 0.222 | [6] 0.14 | [8] -0.0222
active: [7] -0.199

C[C@H]1C[C@@H](O)[C@]2(O)[C@@]13CC(=O)OC[C@@]2(C)[C@](C)(O)C(=O)C3
inactive: [1] 0.0914 | [2] -0.0111 | [3] 0.0806 | [4] 0.024

CN[C@@H]1C[C@H]2O[C@@](C)([C@@H]1OC)n1c3ccccc3c3c4c(c5c6ccccc6n2c5c31)C(=O)NC4
active: 0.025 µM, library screen: screen1, EWS-FLI1 expression: high (no doxycycline) -2.08 | 0.025 µM, library screen: screen1, EWS-FLI1 expression: low (doxycycline-induced shRNA knockdown) -1.86 | [1] -3.68 | [2] -3.78 | [3] -4.25 | [4] -4.31 | 25 µM, library screen: screen1, EWS-FLI1 expression: high (no doxycycline) -4.11 | 25 µM, library screen: screen1, EWS-FLI1 expression: low (doxycycline-induced shRNA knockdown) -4.31

CC(=O)O[C@H]1C[C@@H](OC(C)=O)C(C)(C)C2C[C@@H](OC(C)=O)[C@]3(C)C(CC[C@@]4(C)[C@H](c5ccoc5)C(=O)[C@H]5O[C@]543)[C@]21C (some centres undefined)
inactive: [1] 0.0663 | [2] 0.135 | [3] 0.0399 | [4] 0.171

c1ccc2c(c1)cc1ccc3cccc4ccc2c1c34
inactive: [1] 0.0949 | [2] 0.14 | [3] 0.11 | [4] 0.179
